Screens (PubChem BioAssay)
Hits are enriched below; roughly 28% of the tested compounds scored in any of these assays.
CYP2C19 inh: blocks human cytochrome P450 2C19; 21% of 96,000 active; inhibition, % at 5 µM; CYP2C19 Supersomes, luciferin-H EGE luminescence, 30 min;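 active means CYP2C19 inhibition above a set limit at 5 µM in the primary screen, cut at about 50% in these data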
Target sequence (P33261 whole entry, looked up): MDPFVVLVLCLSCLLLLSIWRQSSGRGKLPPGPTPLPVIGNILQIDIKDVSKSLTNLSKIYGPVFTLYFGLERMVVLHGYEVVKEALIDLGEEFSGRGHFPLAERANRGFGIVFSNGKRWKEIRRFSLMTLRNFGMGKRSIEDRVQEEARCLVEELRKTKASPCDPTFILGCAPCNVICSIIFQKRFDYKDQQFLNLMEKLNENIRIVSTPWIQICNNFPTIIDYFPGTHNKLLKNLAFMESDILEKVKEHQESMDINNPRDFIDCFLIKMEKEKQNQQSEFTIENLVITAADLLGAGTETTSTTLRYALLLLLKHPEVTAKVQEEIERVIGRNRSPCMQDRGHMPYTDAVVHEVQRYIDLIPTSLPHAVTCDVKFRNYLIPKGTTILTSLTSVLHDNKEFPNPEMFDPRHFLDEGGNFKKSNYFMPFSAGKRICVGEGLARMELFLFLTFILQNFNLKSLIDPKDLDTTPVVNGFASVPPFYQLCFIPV
CYP2C19 act: cytochrome P450 2C19 (human) activation | recombinant CYP2C19, luciferin-H EGE luminescence; stronger effect = higher value; 0 = fully inhibited enzyme, 1 = untreated enzyme | activation factor at 5 µM | AID 1025 | 96,000 tested, under 10 active;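 active means activation factor of at least 2 at 5 µM in the primary screen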
CYP2C9 act: CYP2C9 (human) activation | AID 1024 | recombinant CYP2C9, luciferin-H conversion, luminescence; stronger effect = higher value; factor 1 = untreated enzyme, 0 = blocked | P11712 | 1.4% of 96,000 active | activation factor at 5 µM;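 active means activation factor of 2 or more for CYP2C9 at a 5 µM dose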
CYP2C9 inhib: blocks human cytochrome P450 2C9; CYP2C9 Supersomes, luciferin-H conversion, luminescence; 20% of 96,000 active; AID 777; P11712; inhibition, % at 5 µM;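 active means blocking of liver enzyme CYP2C9 beyond about 50% at 5 µM, limit read from the data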
D1 mod: allosterically modulates the human D1 dopamine receptor; HEK293 D1, CRE-luciferase, dopamine EC30 potentiation; actives deviate in either direction; B-score at 10 µM; AID 641; 5.9% of 58,000 active;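 active means luminescence count or its row- and column-corrected plate score outside the 99.7% band of the plate's sample wells, on either side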
hDAT+cocaine: changed human dopamine transporter uptake under cocaine IC80 | LLC-PK1 hDAT cells, [14C]-dopamine uptake with cocaine IC80; actives deviate in either direction | 1.3% of 110,000 active | Q01959 | B-score at 10 µM;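 active means Z score or B-score, a plate-position-corrected score, falls beyond the plate's 99.7% confidence bounds, in either direction; inactive means both scores lie inside the 99.7% bounds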
Large screens that a line does not name were inactive.

COc1ccccc1C(=O)OCCN1CCOCC1	none (no result: D1 mod)
CCC1(C)OC(=O)N2CCc3c(C)[nH]c4c(C)ccc(c34)C21C (stereo not drawn)	CYP2C19 inh 69, CYP2C9 inhib 70
Cc1cc(NC(=O)CSc2nc3ccccc3c(=O)n2CCCC(=O)NCc2ccccc2)n[nH]1	CYP2C19 inh 86.6, CYP2C9 inhib 77.7 (no result: D1 mod)
CCO[C@H]1OC(C(=O)O)=C[C@@H](c2ccc(C(F)(F)F)cc2)[C@@H]1CCCO	none (no result: CYP2C19 inh, CYP2C19 act, CYP2C9 act, CYP2C9 inhib, D1 mod)
O=C(CCSc1nnc(-c2ccncc2)o1)Nc1ccc(Cl)cc1	CYP2C19 inh 95.9, CYP2C9 inhib 84.3 (no result: D1 mod)
O=S(=O)(N/N=C\C=C\c1ccccc1)c1ccc(Br)cc1	CYP2C9 inhib 97 (no result: D1 mod)
CCCCOc1ccc(C2C(=O)N(C3CCCCC3)CC(=O)N2CC2CCCO2)cc1 (stereo not drawn)	none (no result: D1 mod)
CC1CC1C(=O)Nc1nc(-c2ccccc2)cs1 (stereo not drawn)	none (no result: D1 mod)
O=C(NCc1ccco1)C1CC(=O)N(CCc2ccccc2)C1 (stereo not drawn)	none
CC1=C(C(=O)Nc2ccccc2)C(c2ccncc2)C(C#N)=C(SCC(=O)NC(C)C)N1 (stereo not drawn)	CYP2C19 inh 78, CYP2C9 inhib 65 (no result: D1 mod)
CCOc1ccc2nc(NC(=O)C(NS(=O)(=O)c3cccc4nsnc34)C(C)C)sc2c1 (stereo not drawn)	CYP2C19 inh 70 (no result: D1 mod)
Cc1ccc2cc(COC(=O)C3CCCO3)c(=O)[nH]c2c1 (stereo not drawn)	none (no result: D1 mod)
CC1CC(C)(C)N2C(=O)C3(Nc4ccccc4S3)c3cccc1c32 (stereo not drawn)	CYP2C19 inh 52 (no result: D1 mod)
Cc1nc2c(C(=O)N3CCN(c4ccccn4)CC3)cnn2c(C)c1Cc1cccc(Cl)c1	CYP2C19 inh 98, CYP2C9 inhib 74
CCOC(=O)N1CCC(NC(=O)c2cc(S(=O)(=O)N(CC)CC)ccc2F)CC1	none (no result: D1 mod)
O=C(NCc1ccc(F)cc1)c1cc2c(s1)CCCC2	CYP2C9 inhib 53.4 (no result: D1 mod)
O=C(CSc1ccc(Cl)cc1)N1CCN(c2ccc([N+](=O)[O-])cc2Cl)CC1	none (no result: D1 mod)
CCCCCCNC(=O)C(C(=O)OCC)C1CCCCC1 (stereo not drawn)	none
Cc1cccnc1Nc1nc(-c2ccccn2)cs1	none (no result: D1 mod)
COc1ccc(-n2c(SCC(=O)NCC3CCCO3)nc3ccccc32)cc1 (stereo not drawn)	CYP2C19 inh 92.9, CYP2C9 inhib 89.7 (no result: D1 mod)
CCCn1c(N)c(C(=O)CSc2nc(C)cs2)c(=O)n(C)c1=O	none (no result: D1 mod)
CN1CCc2c(sc3c2C(=O)NC(c2cn(Cc4ccccc4)c4ccccc24)N3)C1 (stereo not drawn)	CYP2C19 inh 69, CYP2C9 inhib 79
Nc1c(C(=O)NCc2ccco2)c2nc3ccccc3nc2n1CCc1ccc(F)cc1	CYP2C9 inhib 58 (no result: D1 mod)
COCCn1nnnc1C(c1cccs1)N1CCN(c2cccc(C(F)(F)F)c2)CC1 (stereo not drawn)	none (no result: D1 mod)
N#Cc1nc(-c2ccco2)oc1N1CCN(C(c2ccccc2)c2ccccc2)CC1	none
CC(C)(C)NC(=O)NC(=O)COC(=O)c1cc(=O)[nH]c2ccccc12	none (no result: D1 mod)
CCOC(=O)c1cnn(-c2sc(C(=O)OCC)c(C)c2C(=O)OCC)c1N	hDAT+cocaine -2.49 (no result: CYP2C19 inh, CYP2C19 act, CYP2C9 act, CYP2C9 inhib)
COc1ccccc1NC(=S)NC(=O)CCCOc1ccc(Cl)cc1Cl	none (no result: D1 mod)
Cn1c(CCC(=O)Nc2ccc(N3CCOCC3)cc2)nc(=O)c2ccccc21	none
COc1ccc2[nH]c(=O)c(CN(Cc3nnnn3Cc3ccccc3)CC3CCCO3)cc2c1 (stereo not drawn)	none (no result: D1 mod)
COc1ccc(S(=O)(=O)N(C)CC(=O)NC2CC2)cc1	CYP2C9 act 2.5
CC(=O)NC12CC3CC(C)(C1)CC(NC(C)=O)(C3)C2	none
CC(Sc1ccccn1)C(=O)Nc1ccccc1 (stereo not drawn)	CYP2C19 inh 80.8
COC(=O)c1ccc(Oc2c(C)oc3c(CN4CCN(C)CC4)c(O)ccc3c2=O)cc1	none (no result: D1 mod)
Cc1cc2oc(=O)cc(CN3CCc4ccccc43)c2cc1Cl	CYP2C19 inh 79.0, CYP2C9 inhib 61.3
COc1ccc(NC(=O)c2c(C(F)(F)F)nn(C)c2SCc2ccccc2Cl)cc1	CYP2C9 inhib 87 (no result: D1 mod)
CCO[C@H]1OC(C(N)=O)=C[C@@H](C2CC2)[C@@H]1CCCO	none (no result: CYP2C19 inh, CYP2C19 act, CYP2C9 act, CYP2C9 inhib, D1 mod)
CC(C)OC(=O)CSc1nnc(-c2ccc(O)cc2)n1Cc1ccccc1	CYP2C19 inh 64.0
CCOc1cc(/C=N/NC(=O)COc2ccc(C)cc2)ccc1OC(=O)c1cccs1	CYP2C9 inhib 69 (no result: D1 mod)
CCn1c(SCC(=O)Nc2sc3c(c2C#N)CCCC3)nnc1-c1ccco1	CYP2C9 inhib 55.1 (no result: D1 mod)
O=C(CN1CCN(S(=O)(=O)c2ccc(Cl)cc2)CC1)Nc1ccc(F)cc1F	none
CCOC(=O)N1CCC(N(C(=O)Nc2cccc(OC)c2)C(C)CC)CC1 (stereo not drawn)	CYP2C19 inh 55.8
COc1ccc(-c2nnc(SCC(=O)Nc3ccc4c(c3)OCCO4)n2N)cc1OC	CYP2C9 inhib 58 (no result: D1 mod)
CCOC(=O)c1sc(NC(=O)CSc2nc3c(c(=O)n2-c2ccc(C)cc2)SCC3)c(C(=O)OCC)c1C	none (no result: CYP2C19 inh, CYP2C19 act, CYP2C9 act, CYP2C9 inhib, D1 mod)
CCN1CCN(C(=O)C2CCC(CNS(=O)(=O)c3ccccc3)CC2)CC1 (stereo not drawn)	none (no result: D1 mod)
Cn1cc(S(=O)(=O)N2CCC(C(N)=O)CC2)c(=O)n(C)c1=O	none (no result: CYP2C19 inh, CYP2C19 act, CYP2C9 act, CYP2C9 inhib, D1 mod)
CCOC(=O)Cc1csc(SCc2nc3sc4c(c3c(=O)[nH]2)CCC4)n1	none (no result: D1 mod)
O=C(NNC(=S)NC(=O)C12CC3CC(CC(C3)C1)C2)c1ccncc1	CYP2C19 inh 67, CYP2C9 inhib 94 (no result: D1 mod)
COc1ccc(CCNC(=O)c2cnn3c(C(F)F)cc(C)nc23)cc1OC	CYP2C19 inh 52 (no result: D1 mod)
CC(c1nc2ccccc2o1)N1C(=O)c2ccccc2C1=O (stereo not drawn)	none (no result: CYP2C19 inh, CYP2C19 act, CYP2C9 act, CYP2C9 inhib, D1 mod)
O=C(CSc1nc2ccccc2c(=O)n1-c1ccc(F)cc1)NCc1ccco1	none (no result: D1 mod)
Cc1ccc(-n2nnnc2SCC(=O)NC(=O)Nc2ccc3c(c2)OCCO3)cc1	none
COc1cccc(NC(=O)CCN2C(=O)c3ccccc3S2(=O)=O)c1	none (no result: D1 mod)
COc1ccc(N(CC(=O)NC2CCCCC2)S(=O)(=O)c2cccnc2)cc1	CYP2C19 inh 53.2, CYP2C9 inhib 64.9
CC(C)c1ccc(NC(=O)c2csnn2)cc1	D1 mod -4.5
O=C1N/C(=N/Nc2ccccc2)S/C1=C\c1ccccc1	CYP2C19 inh 53, CYP2C9 inhib 67 (no result: D1 mod, hDAT+cocaine)
CC(=O)c1ccc(OCC(C)C)c(CN2CCCCC2)c1	none
Cc1ccc2[nH]c(=O)c(CN(CCc3ccccc3)C(=O)N3CCOCC3)cc2c1	none
c1ccc(CCc2nc(-c3ccccn3)no2)cc1	CYP2C19 inh 54.8
CCOC(=O)c1sc(NC(=O)CSc2nnc(C(C)C)n2CC)nc1C	hDAT+cocaine 2.54
